Only some compounds are listed: those with a hit (about 9.1% of all), similar ones and a draw of the others.
Htt clearance = compounds clearing mutant huntingtin protein. HeLa Exon1htt(103Q)mCFP, aggregate imaging; zero = plate's median compound well. inhibition, % at 1.5 µM. actives 0.42% (n = 47,000);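 active means inhibition of aggregate fluorescence above about 70%, also judged a hit by eye on the cell image, limit read from the data, passing the limit was not always enough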;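 further: cells exposed to compound for three days before fixation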
D1 allo mod = allosteric modulators of human D1 dopamine receptor; HEK293 D1, CRE-luciferase, dopamine EC30 potentiation; actives deviate in either direction; B-score at 10 µM; actives 5.9% (n = 58,000);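 active means luminescence count or its row- and column-corrected plate score outside the 99.7% band of the plate's sample wells, on either side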
M1 ag = agonists of M1 muscarinic receptor. B-score at 10 µM. actives 3% (n = 64,000). CHO-M1 cells, Fluo-4 calcium fluorescence, agonist mode; active compounds read high;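 active means fluorescence rise, raw or as B-score row- and column-corrected plate score, outside the 99.7% band of its plate's samples, either direction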
M1 antag = blocks the rat M1 muscarinic receptor response to acetylcholine | P08482 | AID 628 | B-score at 10 µM | actives 3.4% (n = 64,000) | CHO-M1 cells, Fluo-4 calcium, ACh EC80 antagonist mode; active compounds read low;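 active means calcium fluorescence response, raw or row-and-column corrected B-score, differing from the plate sample mean either way at a set confidence level, mostly lower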
Target sequence (P08482 whole entry, looked up): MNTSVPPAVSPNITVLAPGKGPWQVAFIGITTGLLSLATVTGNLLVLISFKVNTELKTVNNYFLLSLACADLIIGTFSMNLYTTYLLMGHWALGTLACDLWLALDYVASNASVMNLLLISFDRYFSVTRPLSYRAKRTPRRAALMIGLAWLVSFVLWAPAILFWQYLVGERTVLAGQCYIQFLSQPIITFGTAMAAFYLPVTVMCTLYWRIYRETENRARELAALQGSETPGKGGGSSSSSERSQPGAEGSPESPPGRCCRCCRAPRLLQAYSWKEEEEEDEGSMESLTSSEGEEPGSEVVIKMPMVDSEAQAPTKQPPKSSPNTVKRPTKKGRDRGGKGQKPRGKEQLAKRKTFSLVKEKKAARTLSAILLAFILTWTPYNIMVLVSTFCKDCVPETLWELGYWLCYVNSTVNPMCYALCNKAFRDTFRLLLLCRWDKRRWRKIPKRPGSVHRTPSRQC
D1 PAM confirm = D1 receptor (human) allosteric modulation, confirmed. shares compounds with D1 allo mod. HEK293 D1 CRE-luciferase, dopamine EC30 potentiation; active compounds read high. luminescence at 10 µM. actives 88% (n = 2,200). AID 642;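 active means luminescence in either of two replicates above the same-plate mean plus 3 SD of the low-dose dopamine control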
D1 no dopamine = secondary test of D1 modulators: activity without dopamine. shares compounds with D1 allo mod. HEK293 D1 CRE-luciferase, luminescence, no dopamine; active compounds read high. luminescence at 10 µM. actives 0.8% (n = 1,900); in the data active means luminescence above about 3900
Isoprot counter = isoproterenol response counter-screen activity for D1 modulators; shares compounds with D1 allo mod; HEK293 D1 CRE-luciferase, isoproterenol EC30 counter-screen; active compounds read high; luminescence at 10 µM; actives 63% (n = 2,200);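 active means luminescence in either replicate above plate mean of wells with a partly effective reference agonist dose plus 3 SD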;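 further: isoproterenol raises cAMP through native beta-adrenoceptor Gs so signal bypasses D1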
Each line names hits and unclear results; the compound was inactive in the other large screens (follow-up assays come after a bar, where shown).

CC(=O)N1CCN(c2nc(CC(C)C)c3c(c2C#N)CCC3)CC1	D1 allo mod 18 | D1 PAM confirm 22940 | D1 no dopamine inactive | Isoprot counter 5844
CCN(CCCNC(=O)CN(C)S(=O)(=O)c1cccc2nsnc12)c1ccccc1	none
CCc1ccccc1N(CC(=O)N1CCN(c2ccccc2)CC1)S(C)(=O)=O	none (no result: Htt clearance)
CNc1nc(Nc2ccc(C(C)=O)cc2)nc(OC(C(F)(F)F)C(F)(F)F)n1	D1 allo mod 21 | D1 PAM confirm 17924 | D1 no dopamine inactive | Isoprot counter 5672
COc1ccc(/C=N/n2cnnc2SCCO)cc1OC	D1 allo mod 2.57 | D1 PAM confirm 14424 | D1 no dopamine inactive | Isoprot counter 4036
COc1ccc(N(CC(=O)NCCSC2CCCCC2)S(C)(=O)=O)c(OC)c1	none (no result: D1 allo mod, M1 ag, M1 antag)
CC(C)CN1C(=S)SC(C)(C)C1n1oc(=O)n(-c2ccc(Cl)cc2)c1=O (configuration not stated)	none (no result: D1 allo mod, M1 ag, M1 antag)
COc1ccccc1-n1c(=O)[nH]c2c(C(N)=O)nc(CC(C)C)nc21	D1 allo mod 5.94 | D1 PAM confirm 9424 | D1 no dopamine inactive | Isoprot counter inactive
N#Cc1c(N2CCN(C(=O)c3ccccc3)CC2)nc(-c2ccccc2)c2c1CCCC2	none (no result: D1 allo mod, M1 ag, M1 antag)
CCOC(=O)c1c(C)oc2cc(Br)c(O)c(Br)c12	D1 allo mod 7.9 (no result: Htt clearance) | D1 PAM confirm 9840 | D1 no dopamine inactive | Isoprot counter inactive
O=C(Nc1sc2c(c1C(=O)NCc1cccnc1)CCCC2)c1ccco1	D1 allo mod 12 | D1 PAM confirm 17940 | D1 no dopamine inactive | Isoprot counter 3988
Cc1cc(C(=O)COc2cccc(-n3cnnn3)c2)c(C)n1-c1ccccc1	none (no result: Htt clearance)
CCOC(=O)c1c(C)nc2sccn12	D1 allo mod 2.6 (no result: Htt clearance) | D1 PAM confirm 12992 | D1 no dopamine inactive | Isoprot counter inactive
Cc1nn(-c2ccccc2)cc1/C=N/O	D1 allo mod 4.3 | D1 PAM confirm 7640 | Isoprot counter inactive
CCOC(=O)C1CCN(C(=O)C2CCN(S(=O)(=O)c3cccc4cccnc34)CC2)CC1	none (no result: D1 allo mod)
N#Cc1cn(-c2ccccc2)nc1-c1ccccc1	D1 allo mod 5.74 (no result: Htt clearance) | D1 PAM confirm 9992 | D1 no dopamine inactive | Isoprot counter inactive
Cc1c(C(=O)NCc2ccc3c(c2)OCO3)oc2ccc(S(=O)(=O)N3CCCC3)cc12	none (no result: Htt clearance, D1 allo mod)
CCOC(=O)Cc1csc(NC(=O)CCS(=O)(=O)Cc2ccccc2)n1	none (no result: Htt clearance)
C=CCSc1nc(N)c2c(C)c(C)sc2n1	D1 allo mod 4.9 (no result: Htt clearance) | D1 PAM confirm 18248 | D1 no dopamine inactive | Isoprot counter 4196
C=CCn1c(SCc2nc3c(c(=O)[nH]c(=O)n3CCCC)n2CCC)nnc1-c1ccccc1	D1 allo mod 3.83 (no result: Htt clearance) | D1 PAM confirm 9252 | D1 no dopamine inactive | Isoprot counter inactive
COc1ccc(C2=Nn3c(nnc3-c3cccnc3)SC2)cc1	D1 allo mod 5.55 (no result: Htt clearance) | D1 PAM confirm 10056 | D1 no dopamine inactive | Isoprot counter 3892
CC(C)[C@H](N)c1nnc(SC/C=C/c2ccccc2)o1	none (no result: D1 allo mod, M1 ag, M1 antag)
Cc1ccccc1NC(=O)CSc1nnc(-c2ccccc2)n1-c1ccccc1	none (no result: D1 allo mod, M1 ag, M1 antag)
Cc1cccc(N(C(=O)Nc2ccccc2)C2=NCC(C)S2)c1 (configuration not stated)	D1 allo mod 5.1 (no result: Htt clearance) | D1 PAM confirm 6412 | Isoprot counter 2700
OCCNc1nc(SCc2ccccc2)nc2sc3c(c12)CCC3	none (no result: D1 allo mod, M1 ag, M1 antag)
CC(C)c1ncc(C(O)c2cccc3ccccc23)n1C (configuration not stated)	none (no result: Htt clearance)
COc1ccc2c(c1)C(=O)N(c1ccccc1OC)C(=O)C2(C)C	D1 allo mod 6.9 | D1 PAM confirm 11528 | D1 no dopamine inactive | Isoprot counter inactive
COc1ccc(CCNS(=O)(=O)c2cccc(F)c2)cc1OC	D1 allo mod 8.13 | D1 PAM confirm 11924 | Isoprot counter 3032
Cc1ccc(-n2c3c(c(=O)[nH]c2=O)C(C(F)(F)F)(C(F)(F)F)NC(=O)N3)cc1	none (no result: D1 allo mod, M1 ag, M1 antag)
